{"source": "PubChem BioAssay AID720517", "about": "(National Center for Advancing Translational Sciences (NCATS), 2013)", "note": "Inconclusive results are not listed. Active and inactive are the calls of the source. Calls follow the shape of the dose curve; as a rule, active = well fitted activation curve with a large enough effect; inconclusive = small, poorly fitted or top-dose-only effect; inactive = flat fitted curve, though single readings scatter. Potency is read from the fitted curve at half-maximal effect."}
{"assay": "qHTS for Inhibitors of Cell Surface uPA Generation: FP59 Counterscreen for Cherry-picked Compounds; as to activity (protection from FP59): 0% is about no effect", "settings": "FP59 anthrax toxin cytotoxicity counterscreen, cells; series mostly up to 115 µM; activity (protection from FP59): at the top concentration"}
{"smiles": "CN(C)C(=O)NC(NC(=S)Nc1ccccc1)C(Cl)(Cl)Cl", "note": "(stereo not drawn)", "activity (protection from FP59)": "-0.348% (inactive)"}
{"smiles": "CC1C2=C(CC(C)(C)CC2=O)NC2=C1C(=O)CC(C)(C)C2", "activity (protection from FP59)": "-1.24% (inactive)"}
{"smiles": "COc1ccc2c(ccn2S(=O)(=O)c2ccccc2)c1", "activity (protection from FP59)": "-0.86% (inactive)"}
{"smiles": "COc1ccc(Nc2nc(-c3ccccc3)c(C(=O)Nc3cccnc3)s2)cc1", "activity (protection from FP59)": "-1.43% (inactive)"}
{"smiles": "CCOc1ccccc1CN1CCCC(CNS(=O)(=O)c2ccc(OC)cc2)C1", "note": "(stereo not drawn)", "activity (protection from FP59)": "-0.81% (inactive)"}
{"smiles": "COc1cc(C(=O)Nc2nnc(C)s2)cc(OC)c1OC", "activity (protection from FP59)": "-1.5% (inactive)"}
{"smiles": "Cc1ccnc(N2CCN(C(=O)CSc3nc4ccccc4nc3N3CCC(C)CC3)CC2)c1", "Potency": "65.6 µM (active)"}
{"smiles": "CCCn1c(N)c(C(=O)CSc2nnc(C3CC3)n2Cc2ccccc2)c(=O)[nH]c1=O", "activity (protection from FP59)": "-1.31% (inactive)"}
{"smiles": "COc1cccc(NC(=O)CN(C)C(=O)c2csc3c2CCCC3)c1", "activity (protection from FP59)": "-0.968% (inactive)"}
{"smiles": "O=C(NNC(=O)c1cccc(-n2cccc2)c1)c1ccc(F)cc1", "activity (protection from FP59)": "-1.28% (inactive)"}
{"smiles": "Cc1ccc(Cl)c(N/C=C/C(=O)c2ccccc2)c1", "activity (protection from FP59)": "-1.59% (inactive)"}
{"smiles": "CCc1ccc(NCc2nc(-c3ccccc3)no2)cc1", "activity (protection from FP59)": "0.485% (inactive)"}
{"smiles": "O=C(c1ccco1)N1CCN(c2ncccn2)CC1", "activity (protection from FP59)": "-1.18% (inactive)"}
{"smiles": "Cc1ccc(NC(=O)CCCn2c(=S)[nH]c3ccsc3c2=O)cc1C", "activity (protection from FP59)": "1.08% (inactive)"}
{"smiles": "CCOC(=O)Cc1csc(NC(=O)Nc2cccc(OC)c2)n1", "activity (protection from FP59)": "-1.49% (inactive)"}
{"smiles": "Cc1cccc(CNc2ccc(C(CC(N)=O)NC(=O)c3cccc(Br)c3)cc2[N+](=O)[O-])c1", "note": "(stereo not drawn)", "activity (protection from FP59)": "-1.01% (inactive)"}
{"smiles": "CCN(c1ccccc1)S(=O)(=O)c1ccc(NC(=O)c2ccco2)cc1", "activity (protection from FP59)": "0.139% (inactive)"}
{"smiles": "Cc1c(C(=O)N2CCN(S(=O)(=O)c3cccs3)CC2)oc2ccc(F)cc12", "activity (protection from FP59)": "-1.4% (inactive)"}
